# According to the supplement of paper PMC7380943:
# How the values were obtained:
# [1] = test system: CLZ3 (HCA2 human fibroblast dual HR-NHEJ reporter); assay: NHEJ repair efficiency (GFP+ cells) relative to control (log10 fold); higher = more non-homologous end joining; conditions: 5 µM; doxycycline 0.5 ug/mL
# [2] = test system: CLZ3 (HCA2 human fibroblast dual HR-NHEJ reporter); assay: HR repair efficiency (tdTomato+ cells) relative to control (log10 fold); higher = more homologous recombination; conditions: 5 µM; doxycycline 0.5 ug/mL
# 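Wherever HR repair efficiency (tdTomato+ cells) relative to control is given: compound given one day before doxycycline, which switches on I-SceI endonuclease expression to create double-strand breaks within the integrated reporter.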
# 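Wherever NHEJ repair efficiency (GFP+ cells) relative to control is given: compound given one day ahead of doxycycline, which switches on I-SceI endonuclease to cut the chromosomally integrated reporter and create DSBs.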
SMILES,NHEJ repair efficiency (log10) [1],HR repair efficiency (log10) [2]
COc1cc(C2Oc3cc([C@H]4Oc5cc(O)cc(O)c5C(=O)[C@@H]4O)ccc3OC2CO)ccc1O (some centres not stated) [Silymarin Ⅱ],-0.124,-0.127
COc1ccc2c(OC)c3ccoc3nc2c1OC [Skimmianine],-0.0606,0.00427
O=C(O)[C@H]1O[C@@H](Oc2cc(O)c3c(=O)cc(-c4ccc(O)cc4)oc3c2)[C@H](O)[C@@H](O)[C@@H]1O [Apigenin-7-O-Glucronide],-0.216,0.161
COc1cc(C(=O)O)cc(OC)c1O [Syringic acid],-0.0271,-0.177
COc1cc2c(cc1OC)[C@@H]1Cc3ccc(OC)c(OC)c3CN1CC2 [Rotundine],-0.0594,0.112
O=c1ccc2ccccc2o1 [Coumarin],-0.104,0.0819
